Molecules are shown by their SMILES. The source made the active and inactive calls. The calls were made as follows: active = hit-call score of the fitted dose curve at least 0.9, where 1 is the maximum; inactive = score below 0.9.

Experiment [1] is described as follows: ATG_CRE_CIS: Attagene CIS-FACTORIAL HepG2 Assay for human cAMP Responsive Element (CRE) binding protein 3 (AID 2282926). Particulars: HepG2 CRE cis-reporter, Attagene multiplexed mRNA; actives raise or lower the signal. The gist of the method:
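We dosed HepG2 cells bearing multiple cis-promoter reporter units for 24 h and measured reporter mRNA by RT-PCR with capillary electrophoresis detection. Bidirectional concentration-response fitting used DMSO as negative control.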

Experiment [2] addresses CCAAT/enhancer-binding protein beta (Homo sapiens) (UniProt P17676). Nature of the experiment: ATG_C_EBP_CIS: Attagene CIS-FACTORIAL HepG2 Assay for human CCAAT/Enhancer Binding Protein (C/EBP) beta (AID 2282927). Particulars: HepG2 Attagene cis-factorial transcription factor reporter; actives raise or lower the signal. An outline of the steps: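 Chemical-treated HepG2 cells (24 h) bearing cis-regulated reporter constructs were processed for total RNA, then reverse transcription, PCR amplification, fluorescent primer extension and fragment analysis; gain- and loss-of-signal were fitted against DMSO.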

The nature of experiment [3]: ATG_CMV_CIS: Attagene CIS-FACTORIAL HepG2 Assay for human CMV (Internal Marker) (AID 2282928).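 Also: endpoint acts as a background internal control marker rather than a target.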 Particulars: HepG2 CMV promoter reporter, transcription factor profiling; actives raise or lower the signal. The gist of the method: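 CMV internal-marker background readout in transiently transfected HepG2 cells bearing cis-regulated reporter units. Reporter mRNA is measured 24 h after dosing by RT-PCR and capillary electrophoresis, with bidirectional fitting against DMSO.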

The nature of experiment [4]: ATG_DR4_LXR_CIS: Attagene CIS-FACTORIAL HepG2 Assay for human Liver X Receptor (LXR), DR4 submotif (AID 2282929). Particulars: HepG2 Attagene DR4 cis-reporter, mRNA transcription; actives raise or lower the signal. An outline of the steps:
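Cells were transfected with multiple reporter transcription units, exposed to chemicals for 24 hours, then lysed for RNA. Reporter mRNA induction was measured by RT-PCR with capillary electrophoresis detection and fitted in both directions relative to DMSO.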

Experiment [5] addresses Aryl hydrocarbon receptor (Homo sapiens) (UniProt P35869). Nature of the experiment: ATG_Ahr_CIS: Attagene CIS-FACTORIAL HepG2 Assay for human Aryl Hydrocarbon Receptor (Ahr) (AID 2282930). The following applies: HepG2 AhR cis-factorial reporter transcription; actives raise or lower the signal. An outline of the steps: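 Following 24 h of chemical dosing, transfected HepG2 liver cells with cis-driven reporter units were lysed for RNA; reporter mRNA was quantified via RT-PCR and capillary electrophoresis, and responses fitted bidirectionally from DMSO.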

Experiment [6] in a line: ATG_AP_1_CIS: Attagene CIS-FACTORIAL HepG2 Assay for human Activator Protein 1 (AP-1) (AID 2282931). The following applies: HepG2 Attagene cis-factorial AP-1 reporter mRNA; actives raise or lower the signal. An outline of the steps:
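Endogenous transcription-factor activity in human HepG2 liver cells is read through a cis-promoter reporter transcript, sampled 24 h after dosing. Detection uses RT-PCR with capillary electrophoresis; values come from bidirectional fitting relative to DMSO.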

A short description of experiment [7]: ATG_AP_2_CIS: Attagene CIS-FACTORIAL HepG2 Assay for human Activator Protein 2 (AP-2) (AID 2282932). Particulars: HepG2 AP-2 cis-reporter, Attagene transcription factor profiling; actives raise or lower the signal. An outline of the steps:
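HepG2 cells were transiently transfected with multiple cis-promoter reporter transcription units and dosed for 24 h. Reporter mRNA was measured by RT-PCR with capillary electrophoresis fluorescence; bidirectional fits relative to DMSO baseline.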

The nature of experiment [8]: ATG_BRE_CIS: Attagene CIS-FACTORIAL HepG2 Assay for human Bone Morphogenetic Protein (BMP) Response Element (BRE) (AID 2282933). The following applies: HepG2 BMP response element reporter, Attagene transcription factor profiling; actives raise or lower the signal. The gist of the method:
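Transient MRTU transfection of human HepG2 liver cells; 24 h compound treatment; total RNA isolated, reverse-transcribed, PCR-amplified, 6-FAM labelled, HpaI-cut, capillary electrophoresis. DMSO = negative control/baseline, bidirectional fit.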

Experiment [9] deals with Transcription factor E2F1 (Homo sapiens) (UniProt Q01094). Kind of experiment: ATG_E2F_CIS: Attagene CIS-FACTORIAL HepG2 Assay for human E2F Transcription Factor 1 (AID 2282935). Particulars: HepG2 Attagene cis-reporter, E2F reporter RNA transcripts; actives raise or lower the signal. An outline of the steps:
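HepG2 cells transiently transfected with multiplexed cis-element reporter units, dosed for 24 h. Reporter mRNA measured by RT-PCR, 6-FAM primer-extension labeling, HpaI digestion and capillary electrophoresis; bidirectional fit versus DMSO baseline.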

Experiment [10] is described as follows: ATG_E_Box_CIS: Attagene CIS-FACTORIAL HepG2 Assay for human Enhancer Box (E-box) (AID 2282936). Particulars: HepG2 E-box cis-reporter transcription, actives raise or lower the signal. An outline of the steps: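 HepG2 cells transiently transfected with multiplexed cis-element reporter units sensing endogenous transcription factor activity; 24 h compound exposure. Reporter mRNA measured by RT-PCR, 6-FAM primer extension, HpaI digestion and capillary electrophoresis; bidirectional fit versus DMSO.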

A short description of experiment [11]: ATG_M_61_CIS: Attagene CIS-FACTORIAL HepG2 Assay for M61 Transcription Factor (Internal Marker) (AID 2282937). The following applies: HepG2 Attagene CIS-FACTORIAL M61 internal marker reporter; actives raise or lower the signal. An outline of the steps: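 Cells were transfected with reporter units under cis-regulatory promoters, treated with chemicals for 24 h, then lysed for RNA. Reporter transcripts were quantified by RT-PCR and capillary electrophoresis, and activity was fitted bidirectionally against DMSO.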

A short description of experiment [12]: ATG_EGR_CIS: Attagene CIS-FACTORIAL HepG2 Assay for human Early Growth Response 1 (EGR1) (AID 2282938). The following applies: HepG2 Attagene CIS-FACTORIAL EGR reporter mRNA; actives raise or lower the signal. An outline of the steps: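 Endogenous TF activity in HepG2 liver cells was gauged through cis-promoter reporter constructs transiently transfected. After 24 h dosing, reporter mRNA was quantified by RT-PCR and capillary electrophoresis, and curves fitted in both directions versus DMSO.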

The nature of experiment [13]: ATG_M_19_CIS: Attagene CIS-FACTORIAL HepG2 Assay for M19 Transcription Factor (Internal Marker) (AID 2282939). Particulars: HepG2 Attagene CIS-FACTORIAL M19 internal marker reporter; actives raise or lower the signal. An outline of the steps:
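Transfect HepG2 with MRTU reporter library → dose chemical, 24 h → isolate total RNA, reverse-transcribe with oligo(dT) → PCR, 6-FAM label, HpaI cut (2 h, 37 C) → capillary electrophoresis. Bidirectional fit vs DMSO.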

The nature of experiment [14]: ATG_Ets_CIS: Attagene CIS-FACTORIAL HepG2 Assay for human Erythroblast Transformation Specific (ETS) (AID 2282941). The following applies: HepG2 ETS cis-reporter transcription, actives raise or lower the signal. An outline of the steps: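 HepG2 cells transfected with multiple cis-regulated reporter units measuring endogenous ETS-driven transcription, 24 h after dosing. Reporter mRNA quantified by RT-PCR with capillary electrophoresis; bidirectional fit relative to DMSO.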

Experiment [15] has as its target Hepatocyte nuclear factor 3-beta (Homo sapiens) (UniProt Q9Y261). Nature of the experiment: ATG_FoxA2_CIS: Attagene CIS-FACTORIAL HepG2 Assay for human Forkhead box A2 (FOXA2) (AID 2282942). The following applies: HepG2 cis-reporter transcription factor activity, 24 h; actives raise or lower the signal. An outline of the steps:
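Endogenous transcription factor activity was read in HepG2 cells carrying transiently transfected cis-promoter reporter units. After 24 h dosing, reporter mRNA was quantified by RT-PCR and capillary electrophoresis, and values fitted bidirectionally versus DMSO.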

Experiment [16] in a line: ATG_FoxO_CIS: Attagene CIS-FACTORIAL HepG2 Assay for human Forkhead box O (FoxO) (AID 2282943). Particulars: HepG2 Attagene cis-reporter, FoxO element, mRNA; actives raise or lower the signal. An outline of the steps:
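24 h chemical exposure, HepG2 with transient cis-MRTU transfection. RNA extraction, oligo(dT) RT, reporter-specific PCR, primer-extension labelling, HpaI digestion, CE fragment analysis; bidirectional fit, DMSO baseline.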

Experiment [17] in a line: ATG_GATA_CIS: Attagene CIS-FACTORIAL HepG2 Assay for human GATA Binding Protein (AID 2282944). Particulars: HepG2 GATA cis-element reporter, Attagene multiplex mRNA; actives raise or lower the signal. An outline of the steps:
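Transient MRTU transfection, HepG2, 24 h compound exposure. Total RNA → oligo(dT) RT → PCR → 6-FAM primer extension → HpaI cut → CE. Bidirectional fit vs DMSO.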

Experiment [18] in a line: ATG_GLI_CIS: Attagene CIS-FACTORIAL HepG2 Assay for human Zinc Finger Protein GLI1 (AID 2282945). Particulars: HepG2, Attagene cis-factorial reporter mRNA, GLI element; actives raise or lower the signal. An outline of the steps:
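HepG2 cells transiently transfected with cis-promoter multiplexed reporter units report endogenous transcription factor activity. After 24 h chemical exposure, reporter mRNA was quantified by RT-PCR, 6-FAM labelling, HpaI digestion and capillary electrophoresis, with bidirectional fitting against DMSO.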

The nature of experiment [19]: ATG_ERE_CIS: Attagene CIS-FACTORIAL HepG2 Assay for Estrogen Response Element (ERE) (AID 2282940). The following applies: HepG2 ERE cis-reporter, Attagene RNA transcript; actives raise or lower the signal. An outline of the steps:
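Transient MRTU transfection of human HepG2; cis-element promoters; 24 h dosing; total RNA → RT (oligo dT) → PCR → 6-FAM primer extension → HpaI digest → CE fluorescence. Bidirectional fit, DMSO baseline.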

Sequence of CCAAT/enhancer-binding protein beta (Homo sapiens) (P17676 whole entry, looked up, the tested form may be a part): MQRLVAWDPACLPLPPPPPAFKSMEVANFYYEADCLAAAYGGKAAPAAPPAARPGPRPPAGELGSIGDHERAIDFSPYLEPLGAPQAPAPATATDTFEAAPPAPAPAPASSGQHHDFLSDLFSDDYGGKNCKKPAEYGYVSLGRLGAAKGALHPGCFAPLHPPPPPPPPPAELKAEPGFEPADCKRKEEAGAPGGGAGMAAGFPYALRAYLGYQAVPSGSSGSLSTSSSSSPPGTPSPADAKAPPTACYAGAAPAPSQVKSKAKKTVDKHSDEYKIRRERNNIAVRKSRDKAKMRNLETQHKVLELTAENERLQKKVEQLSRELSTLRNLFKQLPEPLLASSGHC
Sequence of Transcription factor E2F1 (Homo sapiens) (Q01094 whole entry, looked up): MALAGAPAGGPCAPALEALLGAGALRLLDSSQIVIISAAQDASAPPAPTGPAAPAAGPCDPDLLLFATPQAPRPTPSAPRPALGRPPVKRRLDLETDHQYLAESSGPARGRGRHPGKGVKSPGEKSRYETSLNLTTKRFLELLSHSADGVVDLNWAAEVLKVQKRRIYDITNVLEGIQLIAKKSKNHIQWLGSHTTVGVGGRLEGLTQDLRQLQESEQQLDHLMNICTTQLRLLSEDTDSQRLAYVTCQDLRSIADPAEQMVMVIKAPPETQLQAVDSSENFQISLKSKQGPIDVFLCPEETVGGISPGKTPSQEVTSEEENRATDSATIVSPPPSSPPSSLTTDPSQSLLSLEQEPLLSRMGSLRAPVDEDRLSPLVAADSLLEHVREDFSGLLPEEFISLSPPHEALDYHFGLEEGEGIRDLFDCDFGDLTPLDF
Sequence of Aryl hydrocarbon receptor (Homo sapiens) (P35869 whole entry, looked up): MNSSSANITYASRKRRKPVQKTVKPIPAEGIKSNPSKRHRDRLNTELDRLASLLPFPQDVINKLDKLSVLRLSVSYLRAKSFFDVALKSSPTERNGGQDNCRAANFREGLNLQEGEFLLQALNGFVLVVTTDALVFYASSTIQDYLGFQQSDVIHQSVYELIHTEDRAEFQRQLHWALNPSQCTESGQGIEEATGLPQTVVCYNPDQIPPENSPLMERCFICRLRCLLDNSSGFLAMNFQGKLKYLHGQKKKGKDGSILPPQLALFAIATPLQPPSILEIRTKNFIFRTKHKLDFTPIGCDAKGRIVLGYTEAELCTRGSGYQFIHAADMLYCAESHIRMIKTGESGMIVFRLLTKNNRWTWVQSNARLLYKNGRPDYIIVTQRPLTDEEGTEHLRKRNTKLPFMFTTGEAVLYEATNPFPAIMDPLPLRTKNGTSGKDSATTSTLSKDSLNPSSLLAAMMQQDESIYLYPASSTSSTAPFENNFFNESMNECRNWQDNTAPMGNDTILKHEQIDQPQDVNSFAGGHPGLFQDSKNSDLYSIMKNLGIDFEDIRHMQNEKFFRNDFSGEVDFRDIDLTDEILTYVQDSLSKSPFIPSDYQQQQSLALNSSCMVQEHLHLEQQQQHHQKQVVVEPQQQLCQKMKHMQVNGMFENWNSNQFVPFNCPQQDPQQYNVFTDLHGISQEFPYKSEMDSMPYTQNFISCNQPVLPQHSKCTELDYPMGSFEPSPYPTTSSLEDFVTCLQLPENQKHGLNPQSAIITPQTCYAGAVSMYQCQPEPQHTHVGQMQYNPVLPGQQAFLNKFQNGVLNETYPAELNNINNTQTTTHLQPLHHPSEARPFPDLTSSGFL
Sequence of Hepatocyte nuclear factor 3-beta (Homo sapiens) (Q9Y261 whole entry, looked up): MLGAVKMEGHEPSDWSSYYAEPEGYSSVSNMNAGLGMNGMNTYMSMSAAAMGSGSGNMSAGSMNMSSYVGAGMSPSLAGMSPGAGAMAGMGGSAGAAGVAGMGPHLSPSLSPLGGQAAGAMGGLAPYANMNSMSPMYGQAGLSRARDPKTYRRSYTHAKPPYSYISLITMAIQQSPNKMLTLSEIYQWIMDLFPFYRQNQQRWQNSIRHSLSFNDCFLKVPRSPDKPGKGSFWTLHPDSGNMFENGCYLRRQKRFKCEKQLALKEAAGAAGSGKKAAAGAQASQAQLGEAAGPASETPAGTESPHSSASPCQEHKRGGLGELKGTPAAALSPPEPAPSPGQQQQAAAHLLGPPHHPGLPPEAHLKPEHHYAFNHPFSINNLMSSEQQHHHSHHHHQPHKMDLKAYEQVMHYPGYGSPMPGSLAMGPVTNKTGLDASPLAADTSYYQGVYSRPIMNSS

As to `Cc1ccc2sc3cccc(C)c3c2c1`, the result in experiment [1], in experiment [2], in experiment [3], in [4], in experiment [5] and in experiment [6] was inactive. Moreover, the call in experiment [7], in [8], in experiment [9], in experiment [10], in [11] and in experiment [12] was inactive. Moreover, the outcome in experiment [13], in experiment [14], in experiment [15], in experiment [16], in experiment [17] and in experiment [18] was inactive.
Turning to `CO[Si](C)(OC)c1ccccc1`, the result in [1], in [2], in experiment [3], in [4], in [6] and in [7] was inactive. For the same compound, the outcome in [8], in experiment [9], in experiment [10], in experiment [11], in experiment [12] and in experiment [13] was inactive. The compound was classed as inactive in experiment [19], in [14], in experiment [15], in experiment [16], in [17] and in experiment [18]. Also, the AC50 (usually the concentration at which the activity in the assay is half-maximal) in experiment [5] was 130 µM (active).
Turning to `CC1(C)[C@@H]2CC[C@@]1(C)[C@H](O)C2`, the call in experiment [1], in [2], in experiment [3], in experiment [4], in [5] and in [6] was inactive. The call in experiment [7], in [8], in experiment [9], in [10], in experiment [11] and in experiment [12] was inactive. Also, the call in experiment [13], in experiment [14], in experiment [15], in [16], in experiment [17] and in experiment [18] was inactive.
In the case of `c1ccc2[nH]ccc2c1`, the call in [1], in experiment [2], in [3], in experiment [4], in experiment [6] and in experiment [7] was inactive. For the same compound, the result in experiment [8], in experiment [9], in [10], in [11], in experiment [12] and in experiment [13] was inactive. The compound was called inactive in [14], in experiment [15], in [16], in experiment [17] and in [18]. Also, the concentration at half-maximal activity (AC50) in experiment [5] is 14.6 µM (active).
For `C[C@]12CC[C@H]3[C@@H](CCC4=CC(=O)CC[C@@]43C)[C@@H]1CC[C@@H]2C(=O)CO`, the compound was called inactive in experiment [1], in [2], in [3], in experiment [4], in experiment [5] and in [6]. The compound was classed as inactive in experiment [7], in [9], in [10], in experiment [11], in [13] and in experiment [15]. In addition, the call in experiment [16], in experiment [17] and in experiment [18] was inactive. The AC50 in experiment [8] was 100 µM (active); in experiment [12] it was 55.9 µM (active); in experiment [19], 0.635 µM (active).
For `CN1[C@@H]2CC(OC(=O)[C@H](CO)c3ccccc3)C[C@H]1[C@@H]1O[C@@H]12` (stereo partly specified), the call in experiment [1], in experiment [2], in experiment [3], in experiment [4], in [5] and in experiment [6] was inactive. For the same compound, the compound was classed as inactive in experiment [7], in [8], in [9], in [10], in experiment [11] and in [12]. Further, the result in [13], in [14], in [15], in experiment [16], in experiment [17] and in [18] was inactive.
For `CC(O)C(C)O` (stereo unspecified), the call in experiment [1], in [2], in [3], in experiment [4], in experiment [5] and in experiment [6] was inactive. In addition, the compound was called inactive in experiment [7], in experiment [8], in experiment [9], in experiment [10], in experiment [11] and in experiment [12]. Besides, the call in experiment [13], in experiment [14], in experiment [15], in experiment [16] and in [17] was inactive.
